KB-3-1 cytotox: KB-3-1 parental cell cytotoxicity; KB-3-1 viability, CellTiter-Glo ATP luminescence, 72 h; AID 1347075; 400,000 compounds, 1.4% hits; Potency, µM (highest dose often 46.1 µM), actives largely listed as cytotoxic; note: % is set by controls: 0 for no effect and ±100 for the full control effect; nearly all actives have a fitted effect of over 60% in size
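Here the drug-naive KB-3-1 line serves as comparator for MDR sub-line selectivity; cells received compound titrations, 72 h at 37 °C, then CellTiter-Glo readout.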
ALOX12 inh: ALOX12 (human) lipoxygenase inhibition; P18054; purified 12hLO, xylenol orange hydroperoxide absorbance; Potency, µM (doses to about 108 µM), without a hit: at the highest dose activity change, negative = inhibition, hits mostly inhibitors; 580,000 compounds, 1.1% hits; AID 1671190; note: % is set by controls: 0 for no effect and ±100 for the full control effect
Target sequence (P18054 whole entry, looked up): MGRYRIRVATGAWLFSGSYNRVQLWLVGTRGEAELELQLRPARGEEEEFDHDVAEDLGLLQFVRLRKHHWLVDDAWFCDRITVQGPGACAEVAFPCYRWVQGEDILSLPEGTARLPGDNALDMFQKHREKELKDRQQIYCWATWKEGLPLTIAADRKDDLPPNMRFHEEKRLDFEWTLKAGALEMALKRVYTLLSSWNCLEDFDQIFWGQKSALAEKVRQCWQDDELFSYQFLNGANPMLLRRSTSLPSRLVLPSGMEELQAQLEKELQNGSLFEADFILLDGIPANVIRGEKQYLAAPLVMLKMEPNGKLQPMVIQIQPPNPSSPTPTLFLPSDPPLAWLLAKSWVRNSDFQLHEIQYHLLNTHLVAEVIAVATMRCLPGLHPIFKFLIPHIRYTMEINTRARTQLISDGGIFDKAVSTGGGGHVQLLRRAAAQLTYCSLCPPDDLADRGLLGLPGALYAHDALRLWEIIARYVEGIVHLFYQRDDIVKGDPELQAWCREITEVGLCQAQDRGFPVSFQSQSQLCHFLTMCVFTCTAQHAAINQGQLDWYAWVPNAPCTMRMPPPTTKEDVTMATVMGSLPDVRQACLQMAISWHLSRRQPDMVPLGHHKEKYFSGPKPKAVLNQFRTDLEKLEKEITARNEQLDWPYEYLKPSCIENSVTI
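Purified human 12hLO (150 nM final) in 25 mM Hepes, 0.01% Triton X-100, pH 7.0 was preincubated 15 min at room temperature with compound. Then 40 uM arachidonic acid was added, 30 min. Hydroperoxide was read by Fe-XO absorbance ratio 573/405 nm.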
MCF10A rereplic: induces DNA re-replication in MCF 10a normal breast cells. Potency, µM (highest dose often 46.1 µM), inactives show at the highest dose activity, positive = re-replication, usual class: activators. 350,000 compounds, 2.9% hits. MCF 10A DNA re-replication, Hoechst nuclear intensity, 48 h; note: % of control where 0% means no effect; nearly all actives have a fitted effect of over 50% in size
PINK1 modulator: changes PINK1 expression; 410,000 compounds, 0.2% hits; AID 624263; PINK1 immunofluorescence, high-content cytometry, 24 h; Potency, µM (highest dose often 76.6 µM), without a hit: top-dose activation (PINK1 increase), actives largely listed as activators; active = well fitted activation curve with a large enough effect; inconclusive = small, poorly fitted or top-dose-only effect; cell line not stated here; note: % of control where 0% means no effect; nearly all actives have a fitted effect of over 65% in size
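Stable cell line treated 24 h with compounds at 5 concentrations (CCCP controls), then fixed and immunostained for PINK1 plus nuclear and cell stains; PINK1 immunofluorescence quantified by laser-scanning microplate cytometry.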
KB-V1 cytotox: KB-V1 MDR subline cytotoxicity; 400,000 compounds, 3.4% hits; Potency, µM (top dose mostly 46.1 µM), hits mostly cytotoxic; KB-V1 MDR cells viability, CellTiter-Glo, 72 h; note: % is set by controls: 0 for no effect and ±100 for the full control effect; nearly all actives have a fitted effect of over 60% in size
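Drug-selected KB-V1 cells, grown in DMEM lacking phenol red with 10% FBS, receive compound titrations; after three days at 37 degrees C, surviving cell ATP is quantified by CellTiter-Glo luminescence and responses normalized and curve-fitted.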
SW480 rereplic: induces DNA re-replication in SW480 colon adenocarcinoma cells; 340,000 compounds, 1.8% hits; SW480 DNA re-replication, Hoechst DNA content imaging, 48 h; Potency, µM (doses to about 46.1 µM), without a hit: at the highest dose re-replication activation, actives largely listed as activators; note: % of control where 0% means no effect; nearly all actives have a fitted effect of over 55% in size
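Treated cells incubate 48 hr (37 C, 5% CO2), are stained 40 min with Hoechst, and nuclear fluorescence is enumerated; a rise in nuclei with high DNA signal marks re-replication.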
Starred values were filed as active, the others as inactive; i = inactive; ? = inconclusive; / = not tested or not shown; [ ] = remark or other dose. In the library only some 5.8% were active in any assay of this set; here they are far more common. Unless noted, calls come from the whole dose curve; as a rule, active = well fitted curve in the direction sought with a large enough effect; inconclusive = small, poorly fitted or top-dose-only effect, or another doubt; inactive = no such curve, though single readings can be large; an effect the other way counts as inactive or inconclusive. Potency is the fitted concentration of half-maximal effect.

SMILES	KB-3-1 cytotox	ALOX12 inh	MCF10A rereplic	PINK1 modulator	KB-V1 cytotox	SW480 rereplic
O=C(c1cccn2c(=O)c3ccccc3nc12)N1CCN(c2ccccn2)CC1	i	-7%	-1%	-6%[38.3 µM]	9.2µM*	-17%
Cc1ccc(SCc2cc(=O)[nH]c(Nc3nc(C)c4ccc(C)cc4n3)n2)cc1	i	-55%	1%	4%	i	-3%
CCOc1cc(CNCCSc2nnnn2C)cc(Br)c1OCc1ccc(F)cc1	?	-10%	28%	-3%	18µM*	?
Cc1[nH]n(-c2ccccc2)c(=O)c1/C=N/NC(=O)COc1ccccc1[N+](=O)[O-]	?	?	?	2%	?	13µM*
Cc1ccc(S(=O)(=O)Oc2ccccc2/C=N/Nc2ccc(C(=O)O)cc2)cc1	i	-15%	18µM*	11%	?	?
Brc1ccc(CSc2nnc(-c3ccco3)o2)cc1	i	-25%	?	1%	i	3%
COc1ccc(Cc2c(C)nn(-c3nc(CC(=O)Nc4ccccc4)cs3)c2C)cc1	/	37%	/	/	/	/
CC[N+](C)(C)c1ccc(/C=C/c2ccncc2)cc1	2.3µM*	/	/	/	i	/
Cc1ccc(C)c(-n2ccnc2SCC(=O)Nc2ncc(C)s2)c1	/	-19%	/	/	/	/
CC1=C(C(=O)NC2CCCc3c2cnn3-c2cccc(C)c2C)OCCO1 (stereo unspecified)	?	16%	2%	1%	?	0%
O=C(NC1CCCC1)c1ccccc1-c1ccccc1	i	4%	-32%	1%	15µM*	0%
CCS(=O)(=O)c1ccc2oc(Nc3ccc(C(C)C)cc3)nc2c1	i	7.1µM*	5%	12%	i	1%
COc1ccc(C(=O)NC2CCCCC2)cc1	/	8%	/	/	/	/
CSc1nnc(N2C(=O)C(O)=C(C(=O)c3ccco3)C2c2ccc(F)cc2)s1 (stereo unspecified)	i	?	9%	2%	i	-8%
O=C(c1ccc(S(=O)(=O)c2ccccc2Cl)c([N+](=O)[O-])c1)N1CCN(Cc2ccccc2)CC1	?	15%	?	0%	2.3µM*	21µM*
C=CC[C@]12CC=CC(=O)[C@@]1(O)O[C@H](c1ccc(OC)c(OC)c1)[C@H]2C	?	-1%	6.5µM*	-1%	?	?
CCOC(=O)c1ccccc1NC(=O)c1cnn(-c2ccc(OC)cc2)c1C1CCN(C(=O)OC(C)(C)C)CC1	i	-17%	/	-1%	i	/
CCCn1c(=O)c2c(nc3n2CCCN3Cc2ccccc2)n(C)c1=O	i	-16%	10%	-2%	i	-11%
CCCCCCCNC(=O)c1ccc(N2CCC3(CC2)OCCO3)c([N+](=O)[O-])c1	i	-14%	25%	2%	9.2µM*	-61%
O=[N+]([O-])c1ccc(/C=N/N=C(c2ccccc2)c2ccccc2)cc1	/	-1%	/	/	/	/
COc1ccccc1CNC[C@H]1Cn2cc(-c3ccccc3OC)nc2CO1	/	44%[176 µM]	/	/	/	/
O=C(Nc1ccc(Cl)c(Cl)c1)c1ccc(Cn2c(=O)[nH]c3ccsc3c2=O)cc1	?	-6%	16µM*	1%	i	1%
O=C(CN1CCN(CC(=O)Nc2ccc(OCc3ccccc3)cc2)CC1)Nc1ccc(F)cc1	i	19%	28%	-2%[38.3 µM]	3.7µM*	13%
COc1cc(-c2nc3cnccn3c2Nc2c(C)cccc2C)ccc1O	i	-1%	16µM*	/	i	23µM*
O=C(O)c1cc(N2N=C(C(F)(F)F)/C(=C/C=C/c3ccco3)C2=O)ccc1Cl	i	5.6µM*	10%	1%	i	-14%
SMILES	KB-3-1 cytotox	ALOX12 inh	MCF10A rereplic	PINK1 modulator	KB-V1 cytotox	SW480 rereplic
COc1ccc(Cl)cc1Cn1c(C)c(C(=O)NCc2cccc(Cl)c2)sc1=O	i	5%	/	0%	15µM*	/
O=C(CN1CCc2sccc2C1c1cccs1)Nc1cccc(F)c1 (stereo unspecified)	/	2%	/	/	/	/
COc1cc(/C=C(/C#N)C(=O)Nc2cccc(C(F)(F)F)c2)cc(OC)c1OC	/	-28%	/	/	/	/
CC(=O)Nc1ccc(NC(=O)C(NC(=O)c2ccc(Cl)cc2)C(C)C)cc1 (stereo unspecified)	i	?	/	0%	i	/
CN(C)/N=C/c1c(O)ccc2ccccc12	i	?	-4%	2%	i	-6%
CC(=O)N1CC2(Cc3ccccc31)CN(C(=O)c1ccccc1Cl)C2	/	39%	/	/	/	/
C=CCN1C(c2ccc(Br)cc2)=CS/C1=C(\C#N)c1nnc(N2CCOCC2)n1-c1ccccc1	i	40µM*	?	-2%	?	?
Cc1cc(C)n2nc(SCc3nnc(SCc4ccccc4)s3)nc2n1	i	-8%	-1%	5%[38.3 µM]	13µM*	-1%
O=C(COc1ccccc1)NCCC1CCN(C(=O)Nc2cc(F)cc(F)c2)CC1	/	27%	/	/	/	/
Nc1ccccc1C(=O)Nc1ccccn1	/	0%	/	/	/	/
CCCOC(=O)CNC(=O)c1cc(OC)cc(OC)c1	/	-5%	/	/	/	/
CCNC(=O)c1c(O)c2ccccc2[nH]c1=O	i	0%	6.5µM*	-3%[38.3 µM]	i	10%
CCNC(=O)C(C)NC(=O)c1cc(C(C)C)nc2c1cnn2C(C)C (stereo unspecified)	/	-1%	/	/	/	/
CC(C)CCNC(=O)c1c[nH]c2ccc(S(=O)(=O)Nc3cccc(C(F)(F)F)c3)cc2c1=O	/	?	/	1%	/	/
CC(C)n1nnc(-c2ccc(OCc3ccccc3F)cc2)n1	i	1%	-3%	4%	i	15µM*
Cc1[nH]c(SCC(=O)NCCc2ccc3c(c2)OCCO3)nc1Cc1ccccc1	/	-16%	/	/	/	/
Cc1ccc(C2=NC(C)(C)N=C2SCC(=O)Nc2ccc(C)c(C)c2)cc1	/	-8%	/	/	/	/
Cc1oc(-c2cccs2)nc1CC(=O)NCc1ccc(F)cc1	/	-29%	/	/	/	/
Cc1ccc(C(=O)c2cc([N+](=O)[O-])ccc2N2CC(C)OC(C)C2)cc1 (stereo unspecified)	i	-24%	22%	12%	?	12µM*
COc1ccccc1N(C)S(=O)(=O)c1ccc(C(=O)N(C)Cc2cccc(OC)c2OC)cc1	i	8%	/	2%	i	/
COc1cccc(C(NC(C)=O)c2ccc3cccnc3c2O)c1 (stereo unspecified)	3.7µM*	19%	?	0%	i	0.65µM*
CCN(CC)c1ccc(/C=C/c2ccc3ccccc3n2)cc1	2.3µM*	/	/	?	?	/
COc1ccc(-c2nn(-c3ccccc3)cc2/C=C/C(=O)N2CCN(c3ccccn3)CC2)cc1	i	-19%	12%	-2%	15µM*	4%
